# An excerpt weighted towards active compounds, which were near 1.5% of everything screened.
# FAK inh – FAK (human) kinase inhibition; Q05397; biochemical FAK kinase activity assay; inhibition, %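 (tested at 7 µM)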; 0.84% of 97,000 active; AID 727; in the data active means inhibition above about 19%;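 further: 0% = DMSO and 100% = reference compound high control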
# EphB4 ephrin blk – blocks human EphB4 binding to ephrin-B2 | P54760 | EphB4 LBD / TNYL-RAW-Alexa532 peptide, fluorescence polarization | inhibition, % at 7 µM | 0.15% of 97,000 active | AID 720;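 active means inhibition above the screen-wide mean inhibition plus 3 SD, cut at about 15% in these data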;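 further: 0% = DMSO wells and 100% = excess unlabeled TNYL-RAW peptide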
# PLK1 PBD inh – Plk1 (human) PBD binding inhibition | inhibition, %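 (tested at about 20 µM)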 | P53350 | 0.13% of 97,000 active | AID 693 | Plk1 PBD phosphopeptide binding, fluorescence polarization; in the data active means inhibition above about 34%, passing the limit was not always enough
# Smad3 inh – blocks human Smad3 binding to FoxH1 peptide. inhibition, % at 25 µM. TR-FRET Smad3/Dy647-FoxH1 peptide binding, europium anti-His. P84022. 0.29% of 88,000 active;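 active means compounds that reduce the energy-transfer binding signal between the protein and its labelled peptide by more than half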;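 further: 0% = Smad3 plus labelled peptide maximal FRET and 100% = peptide-only background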
# PLK1 inh – PLK1 (human) kinase inhibition. 0.53% of 97,000 active. AID 619. inhibition, % at 10 µM. P53350. recombinant PLK1 kinase, TR-FRET peptide phosphorylation;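 active means inhibition of 50% or more in the single-concentration screen; inactive means inhibition below 50%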;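 further: 0% = DMSO max control and 100% = H-89 dihydrochloride min control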
# PLK1 inh conf – PLK1 (human) kinase inhibition, confirmed. shares compounds with PLK1 inh. recombinant PLK1 kinase, TR-FRET peptide phosphorylation. AID 744. 20% of 210 active. inhibition, % at 10 µM;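 active means inhibition at or above 50% in each of two repeat confirmation tests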;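 further: 0% = DMSO max control and 100% = H-89 kinase-blocked min control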
# Plk1 interf – Plk1 assay compound interference counter-screen hit. shares compounds with PLK1 inh. Plk1 TR-FRET assay interference, compound added post-reaction. inhibition (interference), % at 10 µM. 210 tested, under 10 active;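 active means both duplicate runs show 50% or greater inhibition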;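 further: 0% = DMSO max control and 100% = H-89 min control inhibited reaction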
# Redox H2O2 DR – generates H2O2 by redox cycling, flagging false Plk1 PBD hits | redox cycling H2O2 generation, DTT, counter-screen | 120 tested, under 10 active | AID 876 | EC50, µM | shares compounds with PLK1 PBD inh; call rule not given here
# Starred values were filed as active, the others as inactive; . = no result shown; [ ] = dose if it differs, or a comment.
SMILES,FAK inh,EphB4 ephrin blk,PLK1 PBD inh,Smad3 inh,PLK1 inh,others
COC(=O)[C@@H]1[C@@H](C(=O)OC)C2(c3ccccc3-c3ccccc32)N(c2ccc(Cl)cc2)N1C#N,-1,-6,5,1,-10,
Cc1ccc2c(c1)CC1(CN2C)C(=O)NC(=O)N(c2ccccc2C)C1=O (stereo not drawn),1,-1,40*,4,-15,Redox H2O2 DR=>50
O=C(COc1ccc2ccccc2c1)N1CCN(C2CCN(Cc3ccccc3)CC2)CC1,1,-3,10,-4,0,
O=C1CN(C(=O)CN2CCCCC2)C(c2ccccc2)c2cc(Br)ccc2N1 (stereo not drawn),0,16*,24,11,-3,
FC(F)(F)c1ccccc1CN1CCN(Cc2ccccc2)CC1,0,7,-16,.,-22,
N#CS.N=C=S.N=C=S.[Cu].[NH2-].[NH2-].[NH2-].[NH2-].c1ccc2ncccc2c1,.,.,.,63*,.,
COc1cccc(N2C(=O)CC(=O)NC2=O)c1,1,-10,-19,8,-14,
COc1cc2c3cc1Oc1c(O)c(OC)cc4c1[C@@H](Cc1ccc(cc1)Oc1cc(ccc1O)C[C@@H]3N(C)CC2)N(C)CC4,.,.,.,59*,.,
COc1ccc2[nH]c(C)c(CCN3CCC(=O)C(C)C3C)c2c1 (stereo not drawn),-1,1,14,0,83*,PLK1 inh conf=-4;Plk1 interf=-54
O=C(O)C[C@@H]1NCc2cc3ccccc3nc21,.,.,.,51*,.,
Cn1c(=O)c2[nH]cnc2n(C)c1=O.[CH2-][C@H](Cc1cccc2cc(C(=O)O)c(=O)oc12)OC.[Hg].[OH-],.,.,.,68*,.,
CCOC(=O)c1c(C)c(P(=S)(N2CCOCC2)N2CCOCC2)n(C)c1C,5,5,16,6,-7,
CC(=O)O[C@H]1CC[C@H]2[C@H]3CCC4=C[C@@H](C5SCCS5)[C@H](OC(C)=O)C[C@]4(C)[C@@H]3CC[C@]12C,.,.,.,98*,.,
CC(=NCC1CCCO1)c1c(O)n(C)c(=O)n(C)c1=O (stereo not drawn),7,2,4,3,-8,
COc1cc2c(cc1O)C[C@@H]1c3c(cc(O)c(OC)c3-2)CCN1C,.,.,.,3,.,
CCC(=O)N1CC(=O)Nc2ccc(F)cc2C1c1ccccc1 (stereo not drawn),2,2,-17,-2,-4,
O=S(=O)(Nc1nccs1)c1ccc([As](=O)(O)O)cc1,.,.,.,102*,.,
COC(=O)C[C@]1(C(=O)OC)CN(C#N)N(c2ccc(Cl)cc2)C12c1ccccc1-c1ccccc12,2,-1,-9,72*[fluorescence artefact?],-14,
CN(CCCCC(=O)/C=N/O)Cc1ccccc1 (tested in a mixture with another compound),-1,-2,2,19,-10,
COCCNP(=O)(c1ccccc1)c1nc2ccccc2s1 (stereo not drawn),4,2,-1,.,-6,
CCOc1cccc(N2C(=O)CC(=O)NC2=O)c1,0,17*[fluorescence artefact?],6,-5,-15,
Cc1cc(OC(=O)CCNC(=O)OC(C)(C)C)c2c3c(c(=O)oc2c1)CCC3,1,2,-6,4,-2,
Cc1ccc2c(c1)CC1(CN2C)C(=O)NC(=O)N(c2cccc(C)c2C)C1=O (stereo not drawn),4,-5,-7,3,-8,
CCN(CC)P(=O)(NC(=O)C(Cl)(Cl)Cl)N(CC)CC.[Cl-].[Cl-].[Cl-].[Nd+3],4,6,10,67*[fluorescence artefact?],3,
C[C@@]12CC[C@@H]3[C@H](CCC4=CC(=O)CC[C@H]43)[C@H]1CC[C@H]2OC1(O)C(=O)c2ccccc2C1=O,.,.,.,54*,.,
C[C@@H]1[C@H]2C=C[C@@H]1[C@H](c1c3ccc(=O)c(O)c-3oc3c(O)c(O)ccc13)[C@@H]2C(=O)O,.,.,.,102*,.,
CC12CCC(=O)C=C1CCC1C2CCC2(C)C(O)CCC12 (stereo not drawn),.,.,.,-5,.,
CN1C(=O)CN=C(c2ccc(Cl)cc2)c2cc(Cl)ccc21,.,.,.,1,.,
